Test results: PubChem BioAssay AID540359 (Broad Institute, 2011)
Results with a measured potency or affinity are listed apart. Calls of active or inactive are those of the source. How the calls were made is not given here.

biological target: UDP-galactopyranose mutase (Mycobacterium tuberculosis (strain ATCC 25618 / H37Rv)) (UniProt P9WIQ1); experiment: Mycobacterium tuberculosis UGM enzyme inhibition, dose response confirmation, purified biochemical assay (AID 540359); conditions: plate reader activity; series mostly up to 50 µM
Sequence (P9WIQ1 whole entry, looked up): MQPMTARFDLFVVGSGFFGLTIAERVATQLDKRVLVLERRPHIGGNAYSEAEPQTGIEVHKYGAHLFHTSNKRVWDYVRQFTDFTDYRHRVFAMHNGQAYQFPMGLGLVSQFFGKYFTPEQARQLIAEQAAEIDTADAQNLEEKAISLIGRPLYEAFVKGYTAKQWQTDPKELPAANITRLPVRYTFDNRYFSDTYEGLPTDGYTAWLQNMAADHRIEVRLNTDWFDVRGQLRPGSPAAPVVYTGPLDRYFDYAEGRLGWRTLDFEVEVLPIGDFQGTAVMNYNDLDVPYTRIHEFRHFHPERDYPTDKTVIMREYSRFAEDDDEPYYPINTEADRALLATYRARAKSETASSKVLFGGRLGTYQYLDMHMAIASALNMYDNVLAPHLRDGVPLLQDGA

SMILES	outcome
CN(CC(=O)NC1CC1)S(=O)(=O)c1ccc(Br)cc1	inactive
CCc1ccc(C(CC(=O)c2ccc(Cl)cc2)C(=O)O)cc1 (configuration not stated)	inactive
O=S(=O)(c1ccccc1)N(CC1CO1)c1cc(Cl)ccc1Cl (configuration not stated)	inactive
CCOC(=O)c1cnc2ccc(Cl)cc2c1NCCN(C)C	inactive
O=C(Nc1ccccc1F)C(=Cc1sc(N2CCOCC2)nc1-c1ccccc1)C(=O)Nc1ccccc1F	inactive
O=C(COC(=O)CN1C(=O)NC2(CCCC2)C1=O)NCc1ccc(Cl)cc1Cl	inactive
COCCCn1c(=O)/c(=C\c2ccccc2OC(C)C)s/c1=C(/C#N)C(=O)Nc1ccc(C(=O)O)cc1	inactive
COc1ccccc1NC(=O)c1sc2nc(Cc3ccccc3)cc(C(F)(F)F)c2c1N	inactive
COc1ccc(OC)c(/C=C2\Oc3cc(OCC(=O)N4CCC[C@H]4C(=O)O)ccc3C2=O)c1	inactive
COc1ccc(N2C(=O)c3cccc4c(N(C)CCO)ccc(c34)C2=O)cc1	inactive
Cc1cc(C)c(S(=O)(=O)n2c([N+](=O)[O-])cnc2C)cc1C	inactive
O=C(N=c1ccn(-c2nc3ccccc3nc2NS(=O)(=O)c2ccc(Cl)cc2)cc1)c1cccs1	inactive
CCOC(=O)/C(C#N)=C1\CC2CCC1(C)C2(C)C (configuration not stated)	inactive
Brc1ccc(/C=N/c2nc3ccccc3n2CCN2CCOCC2)cc1	inactive
CCc1ccc2c(c1)C(c1ccc([N+](=O)[O-])cc1)=NNC(c1ccc(Br)cc1)=N2	inactive
CCc1cc(C(=O)c2ccc(C)cc2)c(NC(=O)CCl)s1	inactive
O=C(COC(=O)COc1cccc(Br)c1)NCc1ccc2c(c1)OCO2	inactive
